SMILES strings stand for the structures. This is part of a sample that, as a whole, favours compounds with a hit. Of some 83,000 tested, about 20% had one in any assay.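 In brief: 96-well plates, 48 h treatment, single concentration, percent growth endpoint.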 Unmarked numbers belong to inactive results. Activity calls are given as the source filed them. Rule for the calls: active = growth percent below 10; inactive = the rest.

Test systems include EKVX NSCLC; SN12C renal; UO-31 renal; TK-10 renal; ACHN renal; CAKI-1 renal; A498 renal; CCRF-CEM leukemia; MOLT-4 leukemia; SR leukemia; RPMI-8226 leukemia; OVCAR-8 ovarian; OVCAR-5 ovarian; OVCAR-4 ovarian; SK-OV-3 ovarian; IGROV1 ovarian; OVCAR-3 ovarian; NCI/ADR-RES ovarian.
What all share (experiment): NCI-60 one-dose screen, 48 h (100 = growth as untreated, 0 = no growth, -100 = all killed)
What all share (details): 10 µM unless noted

In the case of `C/C=C/C=N/NC(=S)Nc1ccccc1`, the growth in the test with EKVX NSCLC was 101%; in the test with SN12C renal, 89.3%; in the test on UO-31 renal it was 72.6%; in the test on TK-10 renal, 112%; with ACHN renal, 99.2%; with CAKI-1 renal it was 92.1%. For the same compound, the growth is 120% in the test on A498 renal; 91.8% with CCRF-CEM leukemia; 99.2% in the test with MOLT-4 leukemia; 83.4% with SR leukemia; 104% in the test with RPMI-8226 leukemia; 96.5% with OVCAR-8 ovarian. The growth is 82.2% in the test on OVCAR-5 ovarian; 94.1% in the test with OVCAR-4 ovarian; 94.2% in the test with SK-OV-3 ovarian; 93.6% in the test with IGROV1 ovarian; 117% in the test with OVCAR-3 ovarian; 99% with NCI/ADR-RES ovarian.

For the compound `CN1CCN(c2ccc(OC(F)(F)F)c(Nc3ncc4c(n3)-c3c(c(C(N)=O)nn3CCO)CC4)c2)CC1`, the growth in the test with EKVX NSCLC was 35.7%; in the test with SN12C renal, 25.9%; in the test with UO-31 renal, 35.3%; with TK-10 renal it was 53.5%; in the test on ACHN renal it was 37.1%; with CAKI-1 renal it was 28.4%. For the same compound, the growth in the test on A498 renal is -5.99% (active); in the test with CCRF-CEM leukemia it was 18.2%; with MOLT-4 leukemia it was 18.3%; in the test on SR leukemia, 4.81% (active); with RPMI-8226 leukemia it was 32.7%; in the test with OVCAR-8 ovarian, 9.62% (active). The growth in the test with OVCAR-5 ovarian is 19.9%; in the test on OVCAR-4 ovarian, 71.5%; in the test on SK-OV-3 ovarian, -3.27% (active); in the test on IGROV1 ovarian, 25.1%; in the test with OVCAR-3 ovarian, 41%; in the test on NCI/ADR-RES ovarian it was 12.9%.

With `C#Cc1cccc(Nc2ncnc3cc(OCCOC)c(OCCOC)cc23)c1`, the growth in the test with EKVX NSCLC is 39.6%; in the test on SN12C renal, 50.5%; in the test with UO-31 renal it was 17.3%; with TK-10 renal, -6.62% (active); in the test with ACHN renal, 11.3%; in the test with CAKI-1 renal, 6.29% (active). The growth was 20.2% in the test with A498 renal; 71.2% with CCRF-CEM leukemia; 56.1% in the test with MOLT-4 leukemia; 51.3% with SR leukemia; 70.1% in the test on RPMI-8226 leukemia; 40.4% in the test on OVCAR-8 ovarian. Further, the growth was 48.4% in the test on OVCAR-5 ovarian; 54.3% with OVCAR-4 ovarian; -21.9% (active) in the test on SK-OV-3 ovarian; 8.02% (active) with IGROV1 ovarian; 64.2% in the test on OVCAR-3 ovarian; 56.9% in the test with NCI/ADR-RES ovarian.

Consider `O=C(NOCCO)c1ccc2cncn2c1Nc1ccc(I)cc1F`, for which the growth was 54.6% with EKVX NSCLC; 68.1% in the test with SN12C renal; 37.2% in the test with UO-31 renal; 57.2% with TK-10 renal; 59.9% in the test on ACHN renal; 41% with CAKI-1 renal. Moreover, the growth in the test with A498 renal is -11% (active); in the test with CCRF-CEM leukemia, 77.1%; in the test on MOLT-4 leukemia, 85%; in the test on SR leukemia, 56.9%; in the test with RPMI-8226 leukemia, 72.8%; with OVCAR-8 ovarian it was 58.6%. The growth is 19.3% in the test with OVCAR-5 ovarian; 70.8% in the test on OVCAR-4 ovarian; 49% with SK-OV-3 ovarian; 26.2% in the test with IGROV1 ovarian; 102% in the test on OVCAR-3 ovarian; 71.8% in the test with NCI/ADR-RES ovarian.

As to `CO[C@@H](C(=O)N1Cc2[nH]nc(NC(=O)c3ccc(N4CCN(C)CC4)cc3)c2C1)c1ccccc1`, the growth in the test with EKVX NSCLC is 59.3%; with SN12C renal it was 26.8%; with UO-31 renal, 50.7%; in the test with TK-10 renal, 9.33% (active); in the test with ACHN renal, 41.9%; in the test with CAKI-1 renal it was 17.3%. In addition, the growth was -37% (active) in the test with A498 renal; 51.5% in the test on CCRF-CEM leukemia; 31% in the test on MOLT-4 leukemia; -1.07% (active) with SR leukemia; 44% in the test with RPMI-8226 leukemia; 5.58% (active) with OVCAR-8 ovarian. In addition, the growth in the test with OVCAR-5 ovarian was 4.9% (active); with OVCAR-4 ovarian, 9.35% (active); in the test with SK-OV-3 ovarian, 7.44% (active); in the test on IGROV1 ovarian, -16.1% (active); in the test with OVCAR-3 ovarian, 40.6%; in the test on NCI/ADR-RES ovarian, 81.7%.

Turning to `O=c1[nH]ccc2c(S(=O)(=O)N3CCCNCC3)cccc12`, the growth is 65.4% with EKVX NSCLC; 69.2% in the test on SN12C renal; 40.6% in the test on UO-31 renal; 26% in the test on TK-10 renal; 41.7% in the test with ACHN renal; 55.5% in the test on CAKI-1 renal. For the same compound, the growth was 36.3% in the test with A498 renal; 89.1% in the test with CCRF-CEM leukemia; 84.9% in the test with MOLT-4 leukemia; 83.3% with SR leukemia; 106% in the test on RPMI-8226 leukemia; 90.4% in the test on OVCAR-8 ovarian. In addition, the growth is 62.9% with OVCAR-5 ovarian; 89.5% in the test with OVCAR-4 ovarian; -0.289% (active) with SK-OV-3 ovarian; 31.2% in the test on IGROV1 ovarian; 60.7% in the test on OVCAR-3 ovarian; 75.4% in the test on NCI/ADR-RES ovarian.

With `O=C(Cc1ccc(-c2ccc(OCCN3CCOCC3)cc2)cn1)NCc1ccccc1`, the growth with EKVX NSCLC was 26.1%; with SN12C renal it was 20.3%; with UO-31 renal, 35.8%; with TK-10 renal, 40.3%; with ACHN renal, 22.1%; in the test on CAKI-1 renal, 19%. In addition, the growth in the test with A498 renal was 1.26% (active); with CCRF-CEM leukemia it was 9.96% (active); in the test with MOLT-4 leukemia, 18.1%; with SR leukemia, 6.9% (active); in the test on RPMI-8226 leukemia it was 14.5%; in the test on OVCAR-8 ovarian, 1.32% (active). Further, the growth in the test with OVCAR-5 ovarian was 29.9%; in the test with OVCAR-4 ovarian, 47.9%; in the test on SK-OV-3 ovarian, -11.9% (active); in the test with IGROV1 ovarian, 15.5%; in the test with OVCAR-3 ovarian it was 20.3%; in the test on NCI/ADR-RES ovarian, 0.0856% (active).

As for `CN[C@@H]1C[C@H]2O[C@@](C)([C@@H]1OC)n1c3ccccc3c3c4c(c5c6ccccc6n2c5c31)C(=O)N[C@H]4O`, the growth in the test with EKVX NSCLC was -4.21% (active); with SN12C renal it was -38.7% (active); in the test with UO-31 renal, -64.4% (active); with TK-10 renal it was -34% (active); in the test on ACHN renal, 5.01% (active); in the test with CAKI-1 renal it was -59.7% (active). Also, the growth was -97.1% (active) in the test with A498 renal; 0.26% (active) in the test with CCRF-CEM leukemia; 0.831% (active) with MOLT-4 leukemia; 1.68% (active) in the test with SR leukemia; -46.2% (active) with RPMI-8226 leukemia; -36.7% (active) in the test with OVCAR-8 ovarian. For the same compound, the growth was -2.9% (active) in the test with OVCAR-5 ovarian; 16% with OVCAR-4 ovarian; -68.5% (active) in the test with SK-OV-3 ovarian; 0.929% (active) with IGROV1 ovarian; -31.6% (active) in the test on OVCAR-3 ovarian; -39.1% (active) in the test on NCI/ADR-RES ovarian.
